# Measurements as given in PubChem BioAssay (EPA / NIEHS).
# Records with an inconclusive call do not appear. The source made the active and inactive calls. How the source made its calls: active means hit-call score of the fitted dose curve at least 0.9, where 1 is the maximum; inconclusive means response in the unintended direction; inactive means score below 0.9.
# How the values were obtained:
# [1] = target: Estrogen receptor (Homo sapiens) (UniProt P03372); assay: OT_ER_ERaERa_1440: Odyssey Thera (OT) 24-hour HEK293T Protein-Complementation Assay for Estrogen Receptor-alpha/-alpha Homodimer (AID 2283349);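 further: hits raise fluorescence above DMSO for agonists and antagonists alike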
# Sequence of Estrogen receptor (Homo sapiens) (P03372 whole entry, looked up, the tested form may be a part): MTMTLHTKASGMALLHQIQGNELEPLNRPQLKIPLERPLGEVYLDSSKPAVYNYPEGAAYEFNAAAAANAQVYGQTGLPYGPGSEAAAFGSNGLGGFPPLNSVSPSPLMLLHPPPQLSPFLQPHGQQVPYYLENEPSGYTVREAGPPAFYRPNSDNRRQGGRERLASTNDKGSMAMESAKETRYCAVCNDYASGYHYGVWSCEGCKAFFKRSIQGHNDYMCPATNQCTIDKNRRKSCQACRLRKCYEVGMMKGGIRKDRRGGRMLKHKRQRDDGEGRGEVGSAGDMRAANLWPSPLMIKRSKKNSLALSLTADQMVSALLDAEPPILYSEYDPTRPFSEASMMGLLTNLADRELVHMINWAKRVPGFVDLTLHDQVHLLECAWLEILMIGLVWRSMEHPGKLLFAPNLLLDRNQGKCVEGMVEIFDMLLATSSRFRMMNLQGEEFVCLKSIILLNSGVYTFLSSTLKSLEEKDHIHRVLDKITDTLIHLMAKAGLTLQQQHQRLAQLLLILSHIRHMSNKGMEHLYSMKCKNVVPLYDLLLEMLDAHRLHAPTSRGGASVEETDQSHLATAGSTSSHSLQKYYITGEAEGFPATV
# Procedure, shortened: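 HEK293T cells stably expressing the human ER alpha ligand-binding domain (aa 310-547) as a homodimer PCA were dosed for 24 hours. Fluorescence intensity was read by laser scanning cytometry, and gain of signal was fitted relative to DMSO vehicle.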
# [2] = target: Estrogen receptor (Homo sapiens) (UniProt P03372); assay: OT_ER_ERaERa_0480: Odyssey Thera (OT) 8-hour HEK293T Protein-Complementation Assay for Estrogen Receptor-alpha/-alpha Homodimer (AID 2283351);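 further: rise in fluorescence from reassembled reporter fragments on ERα LBD homodimer in nucleus or whole cell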
# Procedure, shortened: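 HEK293T, stable ERα LBD (aa 310-547) PCA homodimer; 8 h compound exposure; fluorescence intensity, laser scanning cytometer; positive fitting direction, DMSO baseline.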
# [3] = target: T1, Estrogen receptor (Homo sapiens) + Estrogen receptor beta (Homo sapiens) (UniProt P03372+Q92731); assay: OT_ER_ERaERb_0480: Odyssey Thera (OT) 8-hour HEK293T Protein-Complementation Assay for Estrogen Receptor-alpha/-beta Heterodimer (AID 2283352)
# T1 sequence (P03372 whole entry, looked up, the tested form may be a part): as above
# T1 sequence (Q92731 whole entry, looked up, the tested form may be a part): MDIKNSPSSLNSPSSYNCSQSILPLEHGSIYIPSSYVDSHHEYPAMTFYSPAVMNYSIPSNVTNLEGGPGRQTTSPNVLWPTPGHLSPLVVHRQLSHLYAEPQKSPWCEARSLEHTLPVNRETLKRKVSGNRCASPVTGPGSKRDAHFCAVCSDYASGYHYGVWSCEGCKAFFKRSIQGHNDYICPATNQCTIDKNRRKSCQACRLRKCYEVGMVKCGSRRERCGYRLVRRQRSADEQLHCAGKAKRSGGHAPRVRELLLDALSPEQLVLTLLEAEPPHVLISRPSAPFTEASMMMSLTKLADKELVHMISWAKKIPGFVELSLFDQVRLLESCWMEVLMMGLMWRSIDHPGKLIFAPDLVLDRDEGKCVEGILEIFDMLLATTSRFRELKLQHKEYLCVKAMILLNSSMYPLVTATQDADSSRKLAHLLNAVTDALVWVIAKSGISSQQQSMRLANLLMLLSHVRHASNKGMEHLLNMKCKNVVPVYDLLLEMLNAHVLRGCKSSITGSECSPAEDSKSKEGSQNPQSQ
# Procedure, shortened: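 Increase in mean fluorescence intensity, measured by laser scanning plate cytometry, reported ER-alpha/ER-beta LBD complementation in HEK293T cells after 8 h chemical exposure. DMSO served as baseline; basal signal is low, punctate and cytoplasmic.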
# [4] = target: Androgen Receptor/SRC-1 Co-activator, AR (gene 367) (UniProt P10275); assay: OT_AR_ARSRC1_0960: Odyssey Thera (OT) 16-hour HEK293T Protein-Complementation Assay for Androgen Receptor/SRC-1 Co-activator (AID 2283353);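 further: actives raise the signal above DMSO so potency reflects increased AR and SRC-1 complex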
# Sequence of Androgen Receptor/SRC-1 Co-activator, AR (gene 367) (P10275 whole entry, looked up, the tested form may be a part): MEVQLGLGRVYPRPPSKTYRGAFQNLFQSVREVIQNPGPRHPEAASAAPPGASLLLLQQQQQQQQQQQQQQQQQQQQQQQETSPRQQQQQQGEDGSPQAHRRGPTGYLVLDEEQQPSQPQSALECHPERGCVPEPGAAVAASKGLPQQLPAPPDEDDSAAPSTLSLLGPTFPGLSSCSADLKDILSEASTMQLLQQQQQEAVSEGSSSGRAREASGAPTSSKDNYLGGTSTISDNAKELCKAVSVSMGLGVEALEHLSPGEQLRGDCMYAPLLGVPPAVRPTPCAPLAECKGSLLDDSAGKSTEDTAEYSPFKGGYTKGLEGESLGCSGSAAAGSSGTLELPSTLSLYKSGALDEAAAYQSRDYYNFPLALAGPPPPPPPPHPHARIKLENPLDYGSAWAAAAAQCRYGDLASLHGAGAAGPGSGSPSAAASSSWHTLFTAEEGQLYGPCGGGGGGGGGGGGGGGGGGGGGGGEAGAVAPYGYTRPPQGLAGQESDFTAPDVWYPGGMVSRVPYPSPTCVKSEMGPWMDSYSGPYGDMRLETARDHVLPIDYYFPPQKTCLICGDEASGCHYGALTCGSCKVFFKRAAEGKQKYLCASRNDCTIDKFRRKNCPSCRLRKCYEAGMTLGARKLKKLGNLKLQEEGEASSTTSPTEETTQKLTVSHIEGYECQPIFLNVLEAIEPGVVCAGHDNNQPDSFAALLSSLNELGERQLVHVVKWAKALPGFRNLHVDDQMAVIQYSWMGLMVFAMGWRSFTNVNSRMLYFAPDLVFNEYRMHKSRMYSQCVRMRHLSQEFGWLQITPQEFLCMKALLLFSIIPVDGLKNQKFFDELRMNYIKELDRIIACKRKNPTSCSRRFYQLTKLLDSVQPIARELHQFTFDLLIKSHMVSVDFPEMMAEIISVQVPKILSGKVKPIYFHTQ
# Procedure, shortened: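 Split-Venus PCA, AR/SRC-1 fusions, stable HEK293T; 16 h compound exposure; imaged at 488 and 635 nm; N/C ratio (488 nm channel), min 400 cells/image; positive-direction fit, DMSO baseline.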
# [5] = target: Androgen Receptor/SRC-1 Co-activator, AR (gene 367) (UniProt P10275); assay: OT_AR_ARSRC1_0480: Odyssey Thera (OT) 8-hour HEK293T Protein-Complementation Assay for Androgen Receptor/SRC-1 Co-activator (AID 2283354);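 further: hits raise the complementation signal above DMSO so AC50 marks enhancers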
# Procedure, shortened: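 HEK293T cells stably expressing AR and SRC-1 fused to Venus YFP fragments, imaged 8 h after dosing. Complementation fluorescence scored as nuclear/cytoplasmic ratio at 488 nm in at least 400 cells per image; gain fitted versus DMSO.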
# [6] = target: rat Mineralocorticoid Receptor (MR), Nr3c2 (gene 25672) (UniProt P22199); assay: NVS_NR_rMR: NovaScreen (NVS) Nuclear Receptor Binding Assay for rat Mineralocorticoid Receptor (MR) (AID 2283355)
# Procedure, shortened: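 Cell-free radioligand binding to mineralocorticoid receptor from adrenalectomized rat brain supernatant, scintillation counting after 24 h. Primary screen in duplicate at 25 uM; actives retested in concentration series. Loss of specific binding versus DMSO.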
# [7] = target: T1, Estrogen receptor (Homo sapiens) + Estrogen receptor beta (Homo sapiens); assay: OT_ER_ERaERb_1440: Odyssey Thera (OT) 24-hour HEK293T Protein-Complementation Assay for Estrogen Receptor-alpha/-beta Homodimer (AID 2283356);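 further: heteromer of ER alpha and ER beta binding domains; hits raise reporter fluorescence and both agonists and antagonists give an increase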
# Procedure, shortened: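 Heterodimerisation of ERα (aa 310-547) and ERβ (aa 263-489) ligand binding domains was tracked as fluorescence gain in stably transfected HEK293T cells following 24 h dosing, normalised to DMSO controls.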
# PGR (gene 5241) = PGR (gene 5241) (UniProt P06401); assay: NVS_NR_hPR: NovaScreen (NVS) Nuclear Receptor Binding Assay for human Progestron Receptor (PR) (AID 2283360);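 further: active means loss of bound radioligand signal versus DMSO baseline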
# Procedure, shortened: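 Competitive displacement of a labelled radioligand from T47D-derived receptor protein is measured in a cell-free format. Initial testing uses 25 uM in duplicate, with positive and negative controls on every plate.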
# [8] = target: rat Androgen Receptor (AR), Ar (gene 24208) (UniProt P15207); assay: NVS_NR_rAR: NovaScreen (NVS) Nuclear Receptor Binding Assay for rat Androgen Receptor (AR) (AID 2283366)
# Sequence of rat Androgen Receptor (AR), Ar (gene 24208) (P15207 whole entry, looked up): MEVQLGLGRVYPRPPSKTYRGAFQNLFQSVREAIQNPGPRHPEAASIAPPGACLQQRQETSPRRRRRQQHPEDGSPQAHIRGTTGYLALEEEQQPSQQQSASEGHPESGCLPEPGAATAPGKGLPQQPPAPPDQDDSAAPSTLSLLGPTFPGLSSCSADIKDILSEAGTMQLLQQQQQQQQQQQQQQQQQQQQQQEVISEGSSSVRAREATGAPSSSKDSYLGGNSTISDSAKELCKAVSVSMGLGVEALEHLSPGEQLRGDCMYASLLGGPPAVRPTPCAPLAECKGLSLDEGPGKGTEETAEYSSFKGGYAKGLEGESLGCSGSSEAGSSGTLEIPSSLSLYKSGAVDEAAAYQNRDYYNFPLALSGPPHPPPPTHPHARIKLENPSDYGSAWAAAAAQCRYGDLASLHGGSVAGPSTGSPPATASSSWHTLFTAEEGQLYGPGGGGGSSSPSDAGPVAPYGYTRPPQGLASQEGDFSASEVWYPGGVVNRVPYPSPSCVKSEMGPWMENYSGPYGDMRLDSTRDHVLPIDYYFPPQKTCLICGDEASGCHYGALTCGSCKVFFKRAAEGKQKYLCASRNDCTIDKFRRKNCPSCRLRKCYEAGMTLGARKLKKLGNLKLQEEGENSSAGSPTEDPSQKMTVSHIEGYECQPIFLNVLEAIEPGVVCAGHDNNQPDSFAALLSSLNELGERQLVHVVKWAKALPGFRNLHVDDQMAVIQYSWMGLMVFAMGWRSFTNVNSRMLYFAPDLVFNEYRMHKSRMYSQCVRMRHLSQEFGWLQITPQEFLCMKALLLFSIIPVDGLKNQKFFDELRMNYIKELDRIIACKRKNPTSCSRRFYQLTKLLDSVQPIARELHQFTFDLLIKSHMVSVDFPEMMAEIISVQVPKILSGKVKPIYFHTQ
# Procedure, shortened: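 Cell-free radioligand binding on extracts of prostate from testosterone-pretreated rats, read by filter-based scintillation counting 18 h after dosing. Loss of bound signal fitted positively versus DMSO; primary screen in duplicate at 25 uM, actives followed up in concentration series.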
# [9] = test system: guinea pig Dopamine Transporter (DAT), gene 100714898; assay: NVS_TR_gDAT: NovaScreen (NVS) Transporter Assay for guinea pig Dopamine Transporter (DAT) (AID 2283369);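 further: active compounds lower bound radioligand signal relative to DMSO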
# Procedure, shortened: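 Test chemicals were incubated 2 h with guinea pig striatal membranes and a radioligand; bound label was separated by filtration and counted. Screening ran at 25 uM, followed by concentration-response testing to a 50 uM maximum.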
# [10] = target: Estrogen receptor beta (Homo sapiens) (UniProt Q92731); assay: OT_ER_ERbERb_0480: Odyssey Thera (OT) 8-hour HEK293T Protein-Complementation Assay for Estrogen Receptor-beta/-beta Homodimer (AID 2283357);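 further: active means signal gain over DMSO baseline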
# Sequence of Estrogen receptor beta (Homo sapiens) (Q92731 whole entry, looked up, the tested form may be a part): as the sequence (Q92731 whole entry, looked up, the tested form may be a part) above
# Procedure, shortened: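 Fluorescence intensity, nuclear for agonists and nuclear plus cytoplasmic for antagonists, was quantified by laser scanning cytometry versus vehicle after 8 h treatment. The cells were HEK293T stably carrying ER beta LBD fragment-complementation partners.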
# [11] = target: Estrogen receptor (Homo sapiens) (UniProt P03372); assay: NVS_NR_hER: NovaScreen (NVS) Nuclear Receptor Binding Assay for human Estrogen Receptor (ER) (AID 2283348)
# Procedure, shortened: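 Radioligand competitive displacement binding to estrogen receptor from MCF7 extract, cell-free; 18 h after dosing, scintillation read-out. Primary screen in duplicate at 25 uM; actives followed up in concentration series; loss of signal vs DMSO.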
# [12] = target: Nuclear receptor subfamily 1 group I member 2 (Homo sapiens) (UniProt O75469); assay: NVS_NR_hPXR: NovaScreen (NVS) Nuclear Receptor Binding Assay for human Pregnane X Receptor (PXR) (AID 2283365);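 further: a drop in FRET signal versus DMSO baseline means the compound binds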
# Procedure, shortened: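 Binding was measured by time-resolved fluorescence resonance energy transfer after a 2 h exposure of extracted human PXR protein without cells. Compounds were first tested at 25 uM in duplicate, with concentration series for actives; DMSO defined baseline.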
# [13] = target: Retinoic acid receptor alpha (Homo sapiens) (UniProt P10276); assay: NVS_NR_hRAR_Antagonist: NovaScreen (NVS) Nuclear Receptor Binding Assay for human Retinoic Acid Alpha Receptor Antagonism (RAR) (AID 2283358)
# Sequence of Retinoic acid receptor alpha (Homo sapiens) (P10276 whole entry, looked up): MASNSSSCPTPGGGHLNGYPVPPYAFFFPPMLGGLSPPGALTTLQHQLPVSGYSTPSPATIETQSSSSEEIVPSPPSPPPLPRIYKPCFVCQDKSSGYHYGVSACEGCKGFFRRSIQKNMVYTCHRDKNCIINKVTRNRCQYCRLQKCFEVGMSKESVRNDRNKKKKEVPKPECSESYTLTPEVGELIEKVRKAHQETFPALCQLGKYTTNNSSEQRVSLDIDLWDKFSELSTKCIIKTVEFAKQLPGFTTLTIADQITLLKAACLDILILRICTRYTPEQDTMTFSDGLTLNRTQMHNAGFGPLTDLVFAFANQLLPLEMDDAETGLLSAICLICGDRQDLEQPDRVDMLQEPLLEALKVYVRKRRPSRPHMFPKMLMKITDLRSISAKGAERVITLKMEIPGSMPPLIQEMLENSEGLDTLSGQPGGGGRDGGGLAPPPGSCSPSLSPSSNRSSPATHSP
# Procedure, shortened: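 Cell-free TR-FRET binding assay with extracted human RARalpha in antagonist mode, read 2 h after dosing. Loss of signal was fitted relative to DMSO; the primary screen used 25 uM in duplicate, with concentration series on follow-up.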
# [14] = target: Glucocorticoid receptor (Homo sapiens) (UniProt P04150); assay: NVS_NR_hGR: NovaScreen (NVS) Nuclear Receptor Binding Assay for human Glucocorticoid Receptor (GR) (AID 2283363);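 further: activity is loss of specific radioligand binding signal relative to DMSO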
# Sequence of Glucocorticoid receptor (Homo sapiens) (P04150 whole entry, looked up): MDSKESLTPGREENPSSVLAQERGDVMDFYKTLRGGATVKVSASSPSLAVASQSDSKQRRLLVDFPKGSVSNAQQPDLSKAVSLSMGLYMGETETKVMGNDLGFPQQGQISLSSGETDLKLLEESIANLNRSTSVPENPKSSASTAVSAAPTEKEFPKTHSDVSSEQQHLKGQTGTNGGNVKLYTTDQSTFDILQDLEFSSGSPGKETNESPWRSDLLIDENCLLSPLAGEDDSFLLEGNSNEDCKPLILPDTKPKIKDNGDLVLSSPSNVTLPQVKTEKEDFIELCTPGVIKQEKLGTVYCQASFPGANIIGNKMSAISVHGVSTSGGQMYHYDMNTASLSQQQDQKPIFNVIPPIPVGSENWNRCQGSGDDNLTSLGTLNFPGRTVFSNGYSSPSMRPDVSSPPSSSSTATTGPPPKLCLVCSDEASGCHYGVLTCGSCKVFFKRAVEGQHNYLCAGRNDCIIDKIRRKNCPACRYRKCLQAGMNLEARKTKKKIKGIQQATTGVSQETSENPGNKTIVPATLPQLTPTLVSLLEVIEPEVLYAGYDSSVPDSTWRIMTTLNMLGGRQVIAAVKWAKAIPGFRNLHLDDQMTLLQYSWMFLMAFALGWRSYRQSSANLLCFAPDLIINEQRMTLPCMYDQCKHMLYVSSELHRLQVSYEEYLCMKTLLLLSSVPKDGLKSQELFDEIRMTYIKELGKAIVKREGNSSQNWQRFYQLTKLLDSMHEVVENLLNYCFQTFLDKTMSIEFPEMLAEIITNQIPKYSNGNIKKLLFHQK
# Procedure, shortened: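 Cell-free radioligand displacement assay on extracted human GR, read 16 h after dosing by filter-based scintillation counting. Screened in duplicate at 25 uM, then concentration series for actives; loss of signal versus DMSO baseline.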
# [15] = target: human Thyroid Receptor Alpha (TRa), THRA (gene 7067) (UniProt P10827); assay: NVS_NR_hTRa_Antagonist: NovaScreen (NVS) Nuclear Receptor Binding Assay for human Thyroid Receptor Alpha Antagonism (TRa) (AID 2283362);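 further: activity is loss of signal relative to DMSO baseline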
# Sequence of human Thyroid Receptor Alpha (TRa), THRA (gene 7067) (P10827 whole entry, looked up): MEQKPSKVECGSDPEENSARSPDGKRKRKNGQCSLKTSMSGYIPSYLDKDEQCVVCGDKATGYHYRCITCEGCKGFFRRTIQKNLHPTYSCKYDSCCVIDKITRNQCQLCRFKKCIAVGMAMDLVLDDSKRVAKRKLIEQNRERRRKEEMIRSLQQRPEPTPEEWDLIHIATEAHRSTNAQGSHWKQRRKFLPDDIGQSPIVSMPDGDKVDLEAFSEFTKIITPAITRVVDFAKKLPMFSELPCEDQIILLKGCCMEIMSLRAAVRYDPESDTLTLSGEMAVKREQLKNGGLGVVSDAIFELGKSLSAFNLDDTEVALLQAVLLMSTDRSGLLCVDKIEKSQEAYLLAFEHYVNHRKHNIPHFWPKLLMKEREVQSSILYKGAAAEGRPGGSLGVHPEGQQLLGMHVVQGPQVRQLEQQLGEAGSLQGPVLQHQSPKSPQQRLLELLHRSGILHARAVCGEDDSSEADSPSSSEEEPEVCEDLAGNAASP
# Procedure, shortened: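 Chemicals were first screened in duplicate at 25 uM, then actives were retested in concentration series. Binding to the extracted receptor was measured 1 h after dosing by AlphaLISA chemiluminescence, with decreased signal versus DMSO scored as activity.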
# [16] = target: Retinoic acid receptor alpha (Homo sapiens) (UniProt P10276); assay: NVS_NR_hRARa_Agonist: NovaScreen (NVS) Nuclear Receptor Binding Assay for human Retinoic Acid Alpha Receptor Agonism (RAR) (AID 2283361)
# Procedure, shortened: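 Cell-free TR-FRET binding readout with extracted receptor protein, read 2 hours after dosing; gain-of-signal fitted relative to DMSO. Screened in duplicate at 25 uM, actives then run in concentration-response.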
smiles,measurement,setting,value
CN(Cc1cnc2nc(N)nc(N)c2n1)c1ccc(C(=O)N[C@@H](CCC(=O)O)C(=O)O)cc1,outcome,[1],inactive
same,outcome,[2],inactive
same,outcome,[3],inactive
same,outcome,[4],inactive
same,outcome,[5],inactive
same,outcome,[6],inactive
same,outcome,[7],inactive
same,outcome,PGR (gene 5241),inactive
same,outcome,[8],inactive
same,outcome,[9],inactive
CCCCCCC(C)(C)C(=O)O,outcome,[1],inactive
same,outcome,[2],inactive
same,outcome,[3],inactive
same,outcome,[4],inactive
same,outcome,[5],inactive
same,outcome,[7],inactive
same,outcome,[10],inactive
COc1cc([N+](=O)[O-])ccc1N,outcome,[1],inactive
same,outcome,[2],inactive
same,outcome,[3],inactive
same,outcome,[4],inactive
same,outcome,[5],inactive
same,outcome,[7],inactive
same,outcome,[10],inactive
O=C1Cc2ccccc2N1c1c(Cl)cccc1Cl,outcome,[11],inactive
CCCCCCCCCCCC[N+](C)(C)CCCCCCCCCCCC,AC50,[11],46.8 µM (active)
CCOC(=O)c1nc(C(Cl)(Cl)Cl)n(-c2ccc(Cl)cc2Cl)n1,outcome,[11],inactive
NNc1nc(-c2ccc([N+](=O)[O-])cc2)cs1,outcome,[11],inactive
Cc1cc(Cc2cc(C)cc(C(C)(C)C)c2O)c(O)c(C(C)(C)C)c1,outcome,[11],inactive
same,outcome,[1],inactive
same,outcome,[2],inactive
same,outcome,[7],inactive
same,outcome,[10],inactive
CCCCCCCCCC=CCC1CC(=O)OC1=O (configuration not stated),outcome,[1],inactive
same,outcome,[2],inactive
same,outcome,[3],inactive
same,outcome,[4],inactive
same,outcome,[5],inactive
same,outcome,[7],inactive
same,outcome,[10],inactive
same,outcome,[12],inactive
CCCCCCCCCCCCOC(=O)c1cc(O)c(O)c(O)c1,AC50,[1],11.9 µM (active)
same,outcome,[2],inactive
same,AC50,[3],11.9 µM (active)
same,AC50,[7],11.9 µM (active)
same,outcome,[10],inactive
same,AC50,[13],36.9 µM (active)
same,AC50,[14],12.7 µM (active)
CCCCc1oc2ccccc2c1C(=O)c1cc(I)c(OCCN(CC)CC)c(I)c1,outcome,[1],inactive
same,outcome,[2],inactive
same,outcome,[3],inactive
same,outcome,[10],inactive
same,AC50,[9],17.8 µM (active)
C=CC(C)(CCC=C(C)C)OC(C)=O (configuration not stated),AC50,[11],6.92 µM (active)
same,outcome,[1],inactive
same,outcome,[2],inactive
Oc1c(Cl)cc(Cl)cc1Sc1cc(Cl)cc(Cl)c1O,outcome,[11],inactive
O=C(c1cc(O)c(O)c(O)c1)c1ccc(O)c(O)c1O,outcome,[11],inactive
C[C@]12CC[C@@H]3c4ccc(O)cc4CC[C@H]3[C@@H]1CC[C@@H]2OC(=O)CCC1CCCC1,AC50,[11],0.00446 µM (active)
CCCCCCOC(=O)c1ccc(O)cc1,AC50,[11],5.86 µM (active)
Oc1ccc(Cc2ccccc2O)cc1,outcome,[11],inactive
N=C(N)c1ccc(OCCCCCOc2ccc(C(=N)N)cc2)cc1,outcome,[11],inactive
same,outcome,[1],inactive
same,outcome,[2],inactive
same,AC50,[9],2.07 µM (active)
c1ccc(CNc2ncnc3c2ncn3C2CCCCO2)cc1 (configuration not stated),outcome,[11],inactive
NCc1cccc(CN)c1,outcome,[11],inactive
same,outcome,[1],inactive
same,outcome,[2],inactive
same,outcome,[3],inactive
same,outcome,[7],inactive
same,outcome,[10],inactive
CN(C)CCOC(c1ccccc1)c1ccccc1,outcome,[1],inactive
same,outcome,[2],inactive
same,outcome,[3],inactive
same,outcome,[4],inactive
same,outcome,[5],inactive
same,outcome,[7],inactive
same,AC50,[9],6.23 µM (active)
CC1=CC(=O)c2ccccc2C1=O,outcome,[11],inactive
O=C(Nc1cccc([N+](=O)[O-])c1)c1cc2ccccc2cc1O,outcome,[11],inactive
CCCCCCCCCCCCCC[n+]1ccccc1,outcome,[11],inactive
O=C(Nc1ccc(Cl)c(Cl)c1)c1cc(Cl)cc(Cl)c1O,AC50,[11],25 µM (active)
O=C(O)c1cccc(C(=O)O)n1,outcome,[1],inactive
same,outcome,[2],inactive
same,outcome,[3],inactive
same,outcome,[7],inactive
same,AC50,[15],28.1 µM (active)
CCc1ccccc1O,outcome,[11],inactive
same,outcome,[1],inactive
same,outcome,[2],inactive
same,outcome,[3],inactive
same,outcome,[7],inactive
same,outcome,[10],inactive
Nc1cc(Cl)c(-c2cc(Cl)c(N)cc2Cl)cc1Cl,AC50,[11],0.0384 µM (active)
Cc1cc(C(=C2C=CC(=Nc3ccc(S(=O)(=O)O)cc3)C=C2)c2ccc(Nc3ccc(S(=O)(=O)O)cc3)cc2)cc(S(=O)(=O)O)c1N,outcome,[1],inactive
same,outcome,[2],inactive
same,outcome,[3],inactive
same,outcome,[4],inactive
same,outcome,[5],inactive
same,outcome,[7],inactive
same,outcome,[10],inactive
same,AC50,[16],17.5 µM (active)
same,outcome,[15],inactive
same,AC50,[14],1.32 µM (active)
same,AC50,[12],0.574 µM (active)
same,AC50,[8],1.22 µM (active)
